Screens deposited in PubChem by several laboratories.
PAFAH1B3 FP inh: inhibitors of human PAFAH1B3; inhibition, % at 3.39 µM; 340,000 compounds, 0.28% hits; recombinant PAFAH1B3, FP-rhodamine probe, fluorescence polarization;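 active means inhibition above the screen-wide average of all tested compounds plus 3 SD, cut at about 25% in these data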
PAFAH1B2 inh: PAFAH1B2 (human) inhibition | P68402 | recombinant PAFAH1B2, FP-rhodamine activity probe, fluorescence polarization | inhibition, % at 3.39 µM | 340,000 compounds, 1.2% hits | AID 492953;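 active means inhibition above the mean of all tested compounds plus 3 SD, cut at about 24% in these data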
DAGLB inh: diacylglycerol lipase beta (human) inhibition; Q8NCG7; HEK293T DAGLB membrane lysate, EnzChek fluorogenic substrate; inhibition, % at 5.17 µM; 340,000 compounds, 0.059% hits; AID 504411; in the data active means inhibition above about 34%
ATG4B inhibitor: ATG4B (human) cysteine protease inhibition; Q9Y4P1; ATG4B cleavage of LC3-PLA2, NBD-HPC fluorescence, 1 h; inhibition, % at 8.33 µM; 340,000 compounds, 0.51% hits; in the data active means inhibition above about 40%
pPAFAH inh: pPAFAH (human) enzyme inhibition; Q13093; recombinant pPAFAH, FP-rhodamine probe fluorescence polarization; inhibition, % at 3.39 µM; 330,000 compounds, 1.5% hits;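 active means inhibition above the mean inhibition across the screen plus 3 SD, cut at about 25% in these data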;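 further: inhibitors block binding of the rhodamine activity-based probe so polarization drops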
Target sequence (Q13093 whole entry, looked up): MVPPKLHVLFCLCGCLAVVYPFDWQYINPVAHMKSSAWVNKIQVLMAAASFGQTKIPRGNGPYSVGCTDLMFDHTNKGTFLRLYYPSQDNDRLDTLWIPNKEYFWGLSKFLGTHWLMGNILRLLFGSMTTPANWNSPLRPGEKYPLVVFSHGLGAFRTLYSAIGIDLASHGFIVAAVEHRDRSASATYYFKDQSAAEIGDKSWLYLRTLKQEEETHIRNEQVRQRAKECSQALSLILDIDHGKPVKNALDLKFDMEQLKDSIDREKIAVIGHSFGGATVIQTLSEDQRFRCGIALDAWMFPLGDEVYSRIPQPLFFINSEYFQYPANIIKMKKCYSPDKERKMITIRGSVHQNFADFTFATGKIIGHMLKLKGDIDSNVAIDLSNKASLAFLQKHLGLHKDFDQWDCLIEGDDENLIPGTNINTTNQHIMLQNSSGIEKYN
PAFAH2 FP inh: inhibitors of human PAFAH2 | Q99487 | recombinant PAFAH2, FP-rhodamine activity probe, fluorescence polarization | inhibition, % at 3.39 µM | 340,000 compounds, 0.99% hits | AID 492956;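 active means inhibition above the mean over all tested compounds plus 3 SD, cut at about 30% in these data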;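 further: inhibitors block probe labeling of enzyme so polarization drops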
Each line names hits and unclear results; the compound was inactive in the other large screens. Shown are actives, neighbours in structure and some others; about 3% of the full set was active somewhere.

CN(Cc1cccnc1)C(=O)c1ccc(Cl)c(NS(=O)(=O)c2ccc(F)cc2)c1	none (no result: pPAFAH inh)
O=C(NCc1nnc(SCC(=O)N2CCCCCC2)o1)c1ccccc1F	none
CCCSc1nsc(NC(=O)CCC)n1	pPAFAH inh 31
N#CC1(C#N)COC23CCCCC2C1(C#N)C(=N)O3 (stereo not drawn)	PAFAH2 FP inh 35
CC(C)NCC#CCOc1ccc(Cl)cc1	PAFAH1B2 inh 30
O=C(CCSCc1ccc(Cl)cc1)NC1CCCC1	PAFAH1B2 inh 26.9
O=C(COC(=O)CSc1ccc([N+](=O)[O-])cc1)NCCCc1ccccc1	PAFAH1B2 inh 29.9
Cc1ccc(SCCC(=O)Nc2ccc(Br)c(C)c2)cc1	none
COc1cc(OC)cc(C(=O)Nn2c(C)nc3ccccc3c2=O)c1	none
Cc1oc(C)c2c(=O)ccc3c(c12)OC(N)=C(C#N)C3c1ccccc1Cl (stereo not drawn)	pPAFAH inh 25
Cc1ccc(C(=O)/C=C/c2cc(Br)cc(Br)c2O)o1	pPAFAH inh 31, PAFAH2 FP inh 34
Cc1ccc(S(=O)(=O)NC(=O)c2cccc(Br)c2)cc1	none
Cc1ccc(C(=O)OCC(=O)NNC(=O)c2ccccc2)c(O)c1	none
CCN1C(=O)[C@@H]2[C@@H](c3ccc(SC4CCCCC4)cc3)N3CCC[C@@]3(C(=O)OC)[C@@H]2C1=O	pPAFAH inh 29
CC12CN(C(=S)Nc3ccccc3)CC(C)(CN(C(=S)Nc3ccccc3)C1)C2=O	none
Cc1ccc(CSCCNC(=O)CCSc2ccccc2)cc1	PAFAH1B2 inh 41
Oc1cccc(NC(=S)N=Nc2c(O)[nH]c3ccc(Br)cc23)c1	pPAFAH inh 28
O=C(COC(=O)c1ccc([N+](=O)[O-])s1)NCc1ccc(F)cc1	PAFAH1B3 FP inh 44, pPAFAH inh 26, PAFAH2 FP inh 53
COC(=O)CC1C(=O)NCCN1C(=O)CSc1nc2ccc([N+](=O)[O-])cc2s1 (stereo not drawn)	none
Cn1c(SCC(=O)Nc2nc3ccccc3s2)nnc1-c1ccccc1	none
COc1cc(N/C=C(\C(C)=O)c2ccccc2)cc(OC)c1	pPAFAH inh 30.9 (no result: ATG4B inhibitor)
O=C(OCC(=O)N1CCCCC1)c1cccs1	none
COc1cc(/C=C2\SC(c3ccc(C)cc3)=NC2=O)cc(OC)c1O	none
O=C1C(=O)c2ccc(-c3ccccc3)cc2-c2ccccc21	PAFAH1B3 FP inh 58, PAFAH2 FP inh 51
Cc1cc(NC(=O)CSc2nc3cc(C(=O)NCCCOC(C)C)ccc3c(=O)n2Cc2ccco2)no1	none
COc1ccc(S(=O)(=O)Nc2cccc3ccc(O)cc23)cc1	none
CCOC(=O)C1CCN(c2cc3c(cc2NC(=O)c2ccccc2Cl)n(C)c(=O)n3C)CC1	none
Cc1cccc(C)c1Nc1c(-c2ccccn2)nc2ccccn12	none
CN(Cc1ccsc1)C(=O)CCc1nnc(CCCc2ccccc2)o1	none
O=C(COC(=O)c1ccccc1Nc1ccccc1)NCc1ccccc1	none
CC(=O)c1ccc(OC(C)C)c(CSc2nc(O)cc(=O)[nH]2)c1	pPAFAH inh 28
Cn1cccc1C(=O)NC1CCCCCC1	none
CC(C)(CO)CNC(=O)CC1C(=O)NCCN1CC(c1ccccc1)c1ccccc1 (stereo not drawn)	none
CCOc1cc(C2Nc3cccc4cccc(c34)N2)ccc1O	PAFAH1B3 FP inh 39.8, PAFAH1B2 inh 26.8, PAFAH2 FP inh 41.0
O=C(NNS(=O)(=O)c1cccc(Cl)c1)c1cc(-c2ccc(F)cc2)nc2ccccc12	PAFAH1B2 inh 39.9
COc1ccc(Sc2ccc(/C=C3\C(=O)NN(c4ccccc4)C3=O)o2)cc1	PAFAH1B2 inh 42.1, pPAFAH inh 29.1, PAFAH2 FP inh 33.6
O=S(=O)(/N=C(/NS(=O)(=O)c1ccccc1)c1ccccc1)c1ccccc1	PAFAH1B2 inh 27.6
CC(=O)N1CCN(c2ccc(Oc3ccc([N+](=O)[O-])c(C(F)(F)F)c3)cc2)CC1	pPAFAH inh 25
Cc1ccc(CN2CCNC(=O)C2CC(=O)NCC(F)(F)F)o1 (stereo not drawn)	none
COc1ccc(NC(=O)CN2C(=O)NC(C)(C3CC3)C2=O)cc1S(=O)(=O)N1CCOCC1 (stereo not drawn)	none
O=C1CN(C(=O)COC(=O)c2ccc([N+](=O)[O-])s2)c2ccccc2N1	PAFAH1B3 FP inh 46, PAFAH2 FP inh 32
c1csc(C2Nc3cccc4cccc(c34)N2)c1	PAFAH1B3 FP inh 30
Cc1ccc(SCC(=O)Nc2cc([N+](=O)[O-])ccc2O)cc1	PAFAH1B2 inh 82, PAFAH2 FP inh 49
COc1ccccc1NC(=O)c1c([N+](=O)[O-])c(C(C)(C)C)nn1C	pPAFAH inh 31
Cc1cccc(C)c1NC(=S)NCCSc1ccc(Cl)cc1	PAFAH1B2 inh 25.2
O=C(O)c1cc(O)ccc1NC(=O)C(c1ccccc1)c1ccccc1	PAFAH1B2 inh 24.2
CCOc1ccc(CCNC(=O)COC(=O)COc2ccc(C(=O)CC)cc2)cc1OCC	none
CCCCNc1c(-c2ccc(SC(C)CC)cc2)nc2cnccn12 (stereo not drawn)	PAFAH1B3 FP inh 27, pPAFAH inh 34
CC12CCC(=O)N1C(C(=O)N1CCN(c3ccc([N+](=O)[O-])cc3)CC1)CS2 (stereo not drawn)	none
COc1ccc(C=C2C(=O)OC(C)(C)OC2=O)cc1OC	none
CCn1c(CSc2nc3ccccc3s2)nnc1SCC(=O)c1ccc(Cl)cc1	none
CCC1OC23CCCCC2C(C#N)(C(=N)O3)C1(C#N)C#N (stereo not drawn)	PAFAH1B3 FP inh 33, PAFAH1B2 inh 34, PAFAH2 FP inh 48
COc1cc(/C=C2\SC(=S)N(CC(=O)O)C2=O)ccc1OS(=O)(=O)c1ccc(C)cc1	PAFAH1B2 inh 34.9
COc1cc(NC(=O)C2CCCCC2)c(OC)cc1NC(=O)c1ccccc1	none
CCN1CC=C2C(C#N)=C(N)C(C#N)(C#N)C(CCc3ccccc3)C2C1 (stereo not drawn)	PAFAH1B2 inh 26, pPAFAH inh 25
Cc1no[n+]([O-])c1COc1ccc(/C=N/n2nnnc2N)cc1	none
O=C1C=C(Nc2ccc(O)cc2)C(=O)c2ccccc21	none
CC(C)(C)c1ccc(OCC(=O)NNC(=O)Nc2ccccc2)cc1	PAFAH1B2 inh 39, pPAFAH inh 30
COc1ccc(NS(=O)(=O)c2ccc(NC(=O)C3CCCO3)cc2)cc1 (stereo not drawn)	pPAFAH inh 26.0
CCOC(=O)c1c(N)sc2c1CCC(CC)C2 (stereo not drawn)	pPAFAH inh 26
